The text below walks through data of PubChem BioAssay (NCI).

SMILES strings stand for the structures. About 83,000 compounds went through this panel and 20% of them were active in at least one assay; those are over-represented in the sample as a whole.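 Percent growth is the endpoint: 0 to 100 indicates growth inhibition (40 means 60% inhibition), 0 means no net growth, and negative values indicate cell death.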 A number with no mark means an inactive call. Active and inactive are the calls of the source. The calls were made as follows: active = growth percent below 10; inactive = the rest.

Some test systems named below: T-47D breast; BT-549 breast; MDA-MB-435 melanoma; SW-620 colon; MCF7 breast; HCC-2998 colon; KM12 colon; HCT-116 colon.
Experiment in all cases: NCI-60 one-dose screen, 48 h (100 = growth as untreated, 0 = no growth, -100 = all killed)
What all share (conditions): 10 µM unless noted

For `COc1cccc(-c2ccc3c(c2)NC(=O)/C3=C\c2ccc[nH]2)c1`, the growth was 13.6% in the experiment on T-47D breast; 36.6% with BT-549 breast; 8.7% (active) in the experiment with MDA-MB-435 melanoma; 25.1% in the experiment with SW-620 colon; 11.3% with MCF7 breast; 25.4% in the experiment with HCC-2998 colon. The growth in the experiment with KM12 colon is 9.35% (active).

Regarding `Cc1ccc(-n2c3c(c(-c4ccccc4)c2-c2ccccc2)C2=NCCN2C=N3)cc1`, the growth is 72.7% in the experiment on T-47D breast; 107% in the experiment with BT-549 breast; 97.8% with MDA-MB-435 melanoma; 89.9% in the experiment on SW-620 colon; 86.8% with MCF7 breast; 108% in the experiment on HCC-2998 colon. Moreover, the growth in the experiment with KM12 colon is 90.5%.

With `O=c1ccc(-c2nc(N3CCOCC3)c3ccccc3n2)c[nH]1`, the growth in the experiment on T-47D breast was 77%; in the experiment on MDA-MB-435 melanoma, 99.7%; with SW-620 colon, 107%; in the experiment on MCF7 breast, 89.1%; in the experiment with HCT-116 colon it was 101%; in the experiment on HCC-2998 colon, 105%.

Turning to `COc1cc2c(=O)n(CCN)c3c4cc5c(cc4ccc3c2cc1OC)OCO5`, the growth with T-47D breast is 27.1%; with BT-549 breast, 35.2%; with MDA-MB-435 melanoma it was -91% (active); in the experiment with SW-620 colon, -75.6% (active); in the experiment on MCF7 breast it was 17.6%; in the experiment on HCC-2998 colon, 44.9%. The growth in the experiment with KM12 colon is -64% (active).

On to `COc1ccc2[nH]c(O)c(/C=c3/cc4c(c(-c5ccc(F)cc5)n3)=Nc3ccccc3-4)c2c1`, for which the growth in the experiment on T-47D breast was 73.6%; in the experiment on BT-549 breast, 98.9%; in the experiment on MDA-MB-435 melanoma, 34.4%; in the experiment on SW-620 colon, 27.5%; in the experiment with MCF7 breast it was 26.8%; in the experiment on HCC-2998 colon, 72.8%. Moreover, the growth with KM12 colon was 43.7%.

On to `OCc1cnc2ccccc2c1NC1CCCCCC1`, for which the growth in the experiment with T-47D breast was 65%; with MDA-MB-435 melanoma, 91.4%; in the experiment with SW-620 colon, 98%; in the experiment with MCF7 breast, 73.5%; in the experiment with HCT-116 colon, 77.9%; with HCC-2998 colon it was 111%. For the same compound, the growth in the experiment on KM12 colon was 96.4%.

In the case of `O=C(CNCCN1CCOCC1)N1c2cccc3cccc(c23)N(C(=O)CNCCN2CCOCC2)C1c1cn(-c2ccccc2)nc1-c1cccc([N+](=O)[O-])c1`, the growth with T-47D breast was 77.6%; in the experiment with BT-549 breast it was 89.7%; with MDA-MB-435 melanoma, 80.1%; in the experiment on SW-620 colon, 83.2%; in the experiment on MCF7 breast, 36.9%; with HCC-2998 colon it was 35.4%. The growth with KM12 colon is 98.8%.

On to `CCOC(=O)c1nc2c3ccccc3ccn2c1C(=O)OCC`, for which the growth in the experiment on T-47D breast is 98.2%; in the experiment on BT-549 breast, 103%; with MDA-MB-435 melanoma, 105%; with MCF7 breast it was 95.9%; with HCT-116 colon, 104%; with HCC-2998 colon it was 103%. Also, the growth in the experiment on KM12 colon was 100%.

In the case of `CCNC(=O)Oc1ccc(/C(=C(\C)c2ccccc2)c2ccc(OCCCN(C)C)cc2)cc1`, the growth was 45.6% in the experiment on T-47D breast; 70.7% in the experiment with BT-549 breast; 69.6% with MDA-MB-435 melanoma; 94.5% in the experiment with SW-620 colon; 27% in the experiment with MCF7 breast; 67.9% in the experiment with HCC-2998 colon. The growth with KM12 colon was 65.8%.

As to `CC(=O)[C@H]1CCC/C=C/[C@@H]2C[C@H](O)C[C@H]2[C@H](O)/C=C/C(=O)O1`, the growth in the experiment on T-47D breast was -12.2% (active); with BT-549 breast, 9.71% (active); in the experiment on MDA-MB-435 melanoma, 8.17% (active); in the experiment on SW-620 colon it was -33.5% (active); in the experiment with MCF7 breast, 3.81% (active); with HCC-2998 colon it was -23.3% (active). Further, the growth in the experiment with KM12 colon is -26.9% (active).

On to `CC(=O)[C@@H]1CC[C@]2(CO)CC[C@]3(C)[C@H](CC[C@@H]4[C@@]5(C)CCCNC(C)(C)[C@@H]5CC[C@]43C)[C@@H]12`, for which the growth in the experiment on T-47D breast is 103%; in the experiment with BT-549 breast, 101%; in the experiment with MDA-MB-435 melanoma, 96.8%; with SW-620 colon it was 103%; in the experiment on MCF7 breast, 87.1%; with HCC-2998 colon it was 101%. The growth in the experiment on KM12 colon was 101%.

Consider `COc1cc2nc(-c3ccc(C(F)(F)F)cc3)cc(OCCCN3CCCC3)c2cc1OC`, for which the growth with T-47D breast is 38.4%; in the experiment with BT-549 breast it was 28.8%; in the experiment on MDA-MB-435 melanoma it was -21.1% (active); in the experiment with SW-620 colon, 28.6%; in the experiment on MCF7 breast, 44.7%; in the experiment with HCC-2998 colon it was 70%. In addition, in the experiment with KM12 colon, the growth is 36.4%.

As for `COc1ccc2[nH]c(=O)c(CN3CCN(c4nccc(-c5ccc(Cl)cc5)n4)CC3)cc2c1`, the growth in the experiment on T-47D breast was 73.6%; with BT-549 breast, 91.2%; in the experiment with MDA-MB-435 melanoma, 97.9%; with SW-620 colon it was 89.5%; in the experiment on MCF7 breast, 83.5%; with HCC-2998 colon, 105%.

With `O=C(NCCNc1nccc(-c2c(-c3cccc(F)c3)nc3sccn23)n1)c1ccc(Cl)cc1`, the growth was 49% in the experiment on T-47D breast; 32.1% in the experiment on MDA-MB-435 melanoma; 65.2% in the experiment on SW-620 colon; 27.7% in the experiment with MCF7 breast; 33% with HCT-116 colon; 90.1% with HCC-2998 colon.

For `O=C(Nc1ccc(F)cc1)Nc1ccc(NC(=O)c2cc(Cl)nc3ccccc23)cc1`, the growth in the experiment on T-47D breast was 42.9%; with BT-549 breast, 37.2%; with MDA-MB-435 melanoma, 73.8%; with SW-620 colon, 65%; in the experiment on MCF7 breast it was 69%; in the experiment on HCC-2998 colon, 51%. For the same compound, the growth in the experiment with KM12 colon is 58.5%.

For the compound `N#CC(C(=O)/C(=N/NC(=O)c1ccccc1O)C(C#N)c1ccccc1)c1ccccc1` (configuration not stated), the growth in the experiment with T-47D breast is 24.9%; in the experiment on BT-549 breast it was 44.2%; with MDA-MB-435 melanoma, 24.1%; in the experiment with SW-620 colon, 80.2%; in the experiment on MCF7 breast, 55.3%; with HCC-2998 colon, 85.9%. The growth in the experiment on KM12 colon was 46.5%.

Regarding `Cc1ccc(-n2cc(-c3ccccc3)c3c2N=NN2CCN=C32)cc1`, the growth with T-47D breast is 93.5%; with BT-549 breast, 125%; with MDA-MB-435 melanoma it was 101%; in the experiment with SW-620 colon it was 92.5%; with MCF7 breast it was 98.7%; with HCC-2998 colon, 111%. Besides, the growth with KM12 colon was 102%.

On to `NC(=S)N1N=C(c2ccccc2)CC1c1cn(-c2ccccc2)nc1-c1ccc(OCc2ccccc2)cc1` (configuration not stated), for which the growth in the experiment on T-47D breast is 95.2%; in the experiment with BT-549 breast, 113%; with MDA-MB-435 melanoma, 109%; with SW-620 colon, 106%; in the experiment with MCF7 breast, 97.3%; in the experiment on HCC-2998 colon, 103%. Moreover, the growth in the experiment on KM12 colon is 99.5%.

On to `O=C1c2ccc3c4c(ccc(c24)C(=O)N1CCCNCc1ccccc1)C(=O)N(CCCNCc1ccccc1)C3=O`, for which the growth with T-47D breast was -29.9% (active); in the experiment with BT-549 breast, -85.2% (active); with MDA-MB-435 melanoma, -54% (active); with SW-620 colon, -81.8% (active); in the experiment with MCF7 breast it was -83.8% (active); with HCC-2998 colon it was -90.8% (active). In the experiment on KM12 colon, the growth is -81.8% (active).

For the compound `COc1cc(NC(C)CCCNC(=O)CCC(=O)NCCCNCCCCCCCCCCNCCCNC(=O)CCC(=O)NCCCC(C)Nc2cc(OC)cc3cccnc23)c2ncccc2c1` (configuration not stated), the growth was 28.5% [8 µM] in the experiment with T-47D breast; 95.5% [8 µM] in the experiment on BT-549 breast; 75.8% [8 µM] with MDA-MB-435 melanoma; 73.4% [8 µM] in the experiment with SW-620 colon; 24.3% [8 µM] in the experiment with MCF7 breast; 79.8% [8 µM] in the experiment with HCC-2998 colon. In the experiment on KM12 colon, the growth is 89.2% [8 µM].

Consider `CC(C)(C)c1cc(C=O)cc(C(C)(C)C)c1O`, for which the growth was 110% in the experiment on T-47D breast; 92.5% in the experiment with BT-549 breast; 111% with MDA-MB-435 melanoma; 97.7% in the experiment on SW-620 colon; 92.9% in the experiment with HCT-116 colon; 93.6% in the experiment with HCC-2998 colon. Moreover, the growth with KM12 colon is 99.6%.

For the compound `COc1cc(-c2n/c(=C\c3c(O)[nH]c4ccc(Cl)cc34)cc3c2=Nc2ccccc2-3)ccc1F`, the growth with T-47D breast is 56%; in the experiment with BT-549 breast it was 85.9%; in the experiment on MDA-MB-435 melanoma, 21.3%; in the experiment on SW-620 colon, -1.7% (active); with MCF7 breast, -54.2% (active); in the experiment with HCC-2998 colon, 71.6%. The growth with KM12 colon was 4.87% (active).

For the compound `COc1cc2cc(CN3CCN(c4nccc(-c5ccc6ccccc6c5)n4)CC3)c(=O)[nH]c2cc1OC`, the growth in the experiment on T-47D breast was 81.5%; with BT-549 breast it was 95.6%; in the experiment on MDA-MB-435 melanoma, 91.1%; in the experiment with SW-620 colon, -55% (active); in the experiment on MCF7 breast, 42.8%; in the experiment on HCC-2998 colon it was 101%. The growth with KM12 colon was 83.4%.

In the case of `CC(Sc1nc2ccccc2c(=O)n1CCc1ccc(S(N)(=O)=O)cc1)C(=O)Nc1ccc(Cl)cc1` (configuration not stated), the growth in the experiment on T-47D breast was 67.6%; in the experiment on BT-549 breast it was 102%; with MDA-MB-435 melanoma it was 98.7%; in the experiment on SW-620 colon it was 98.1%; in the experiment with MCF7 breast it was 84.6%; with HCC-2998 colon, 103%. Also, the growth in the experiment with KM12 colon is 97.5%.

As for `N#C/C(=C\c1ccc([N+](=O)[O-])s1)c1nc2cc(Br)ccc2s1`, the growth was 4.46% (active) in the experiment on T-47D breast; -13% (active) with BT-549 breast; 0.206% (active) with MDA-MB-435 melanoma; -14.2% (active) in the experiment on MCF7 breast; -8.27% (active) in the experiment on HCC-2998 colon; 16.2% with KM12 colon.

As to `CCOc1ccc(Nc2nc(-c3ccc4c(c3)NC(=O)CO4)cs2)cc1`, the growth in the experiment on T-47D breast was 24.6%; with BT-549 breast it was 47%; with MDA-MB-435 melanoma, 30.7%; in the experiment with SW-620 colon, 82.5%; in the experiment on MCF7 breast, 38.1%; in the experiment on HCC-2998 colon it was 86%. Moreover, the growth in the experiment on KM12 colon was 67.9%.

On to `O=[N+]([O-])c1ccc(N=Nc2cc(S(=O)(=O)O)c3cccc(S(=O)(=O)O)c3c2O)cc1`, for which the growth was 108% with T-47D breast; 105% in the experiment on BT-549 breast; 86% with MDA-MB-435 melanoma; 112% with SW-620 colon; 97.7% in the experiment on MCF7 breast; 112% with HCC-2998 colon. Also, the growth with KM12 colon is 118%.

As for `Cc1ccc(/C=N/NC(=O)CSc2nc3ccccc3c(=O)n2Cc2ccc(S(N)(=O)=O)cc2)cc1`, the growth in the experiment with T-47D breast is 81.7%; in the experiment with BT-549 breast, 103%; with MDA-MB-435 melanoma, 46.2%; in the experiment with SW-620 colon it was 94%; in the experiment on MCF7 breast it was 59.4%; in the experiment on HCC-2998 colon, 99.9%. The growth with KM12 colon is 86.3%.
